Rows were chosen to be rich in hits. Some 2.6% of all compounds tested hit in one or more screens of this group.
hERG WT inh: qHTS for Inhibitors of KCHN2 3.1: Wildtype qHTS. Voltage-gated inwardly rectifying potassium channel KCNH2 (Homo sapiens), Q12809. U2OS, BacMam KCNH2, thallium flux FluxOr; stronger effect = lower value. activity change, % at 1.84 µM. hit rate 0.37% among 340,000. AID 720551, 2013;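 active = maximum activity change below -70%; inconclusive = maximum activity change between -70% and -50%; inactive = maximum activity change above -50%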; also: % is scaled to controls: 0 for no effect and ±100 for the full control effect
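U2OS cells were transduced with wild-type KCNH2 virus (2.03 x 10^8 / mL) for 4 h at room temperature, then cultured overnight at 37 C. Thallium flux was read with FluxOr dye. Rate constants were normalized to DMSO controls.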
TRPV1 PAM: HTS Assay for Compounds that Act as Potentiators of the Vanilloid Receptor 1; TRPV1-expressing cells, Fluo-8 calcium influx, capsaicin EC20 potentiation; hit rate 0.02% among 320,000; Transient receptor potential cation channel subfamily V member 1 (Homo sapiens), Q8NER1; AID 540277, 2011; potentiation, % at 8.33 µM; in the data active = potentiation above about 80%; inconclusive = between about 30% and that limit; also: 0% is about no effect
Target sequence (Q8NER1 whole entry, looked up): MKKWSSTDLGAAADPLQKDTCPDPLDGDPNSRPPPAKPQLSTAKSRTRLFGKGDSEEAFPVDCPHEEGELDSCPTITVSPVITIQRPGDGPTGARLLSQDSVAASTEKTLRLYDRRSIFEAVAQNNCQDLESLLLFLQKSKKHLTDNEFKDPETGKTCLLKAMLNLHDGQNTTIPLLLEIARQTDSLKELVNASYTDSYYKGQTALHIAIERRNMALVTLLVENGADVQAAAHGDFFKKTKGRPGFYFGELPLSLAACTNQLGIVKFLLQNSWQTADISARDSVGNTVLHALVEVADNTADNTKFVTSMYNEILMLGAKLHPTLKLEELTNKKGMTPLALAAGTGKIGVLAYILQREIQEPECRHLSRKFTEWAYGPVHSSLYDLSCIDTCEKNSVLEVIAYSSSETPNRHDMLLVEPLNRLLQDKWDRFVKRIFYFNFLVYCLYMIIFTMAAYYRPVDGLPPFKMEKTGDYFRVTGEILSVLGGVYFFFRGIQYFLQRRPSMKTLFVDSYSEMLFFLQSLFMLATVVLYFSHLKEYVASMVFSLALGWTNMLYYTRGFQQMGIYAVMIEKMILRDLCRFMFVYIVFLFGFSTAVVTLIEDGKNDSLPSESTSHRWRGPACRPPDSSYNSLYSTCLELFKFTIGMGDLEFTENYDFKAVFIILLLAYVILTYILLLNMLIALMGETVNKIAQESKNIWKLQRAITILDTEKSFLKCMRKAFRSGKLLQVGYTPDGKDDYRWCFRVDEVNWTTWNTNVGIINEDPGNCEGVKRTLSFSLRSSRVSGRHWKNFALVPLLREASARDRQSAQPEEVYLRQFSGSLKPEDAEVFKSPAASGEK
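Fluo-8 calcium influx in TRPV1-expressing cells, kinetic read (ex 480/em 520 nm). Compound added and read 3 min for agonist activity, followed by capsaicin at EC20 final and 2 min further read for enhancement.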
p53 reactivator: qHTS assay for re-activators of p53 using a Luc reporter; H1299 p53-A138V BP100-luciferase reporter, luminescence, 24 h; hit rate 0.063% among 320,000; Potency, µM (highest dose often 92.2 µM), without a hit: top-dose activity change, positive = activation, usual class: activators; active = well fitted activation curve with a large enough effect; inconclusive = small, poorly fitted or top-dose-only effect; inactive = no such curve, though single readings can be large or run the other way; also: potency is read from the fitted curve at half-maximal effect; % of control where 0% means no effect; nearly all actives have a fitted effect of over 45% in size
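H1299 (p53-null), stable ts p53-A138V + BP100-Luc; 1000 cells/well, Opti-MEM/10% FBS; cpd 4 pt, 1:5; 24 h, 37 deg C, 5% CO2; detection reagent 10 min RT; luminescence.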
TRPV1 ag: HTS Assay for Compounds that Act as Agonists of the Vanilloid Receptor 1; activation, % at 8.33 µM; hit rate 0.19% among 320,000; Transient receptor potential cation channel subfamily V member 1 (Homo sapiens), Q8NER1; TRPV1-expressing cells, Fluo-8 calcium influx, agonist mode; in the data active = activation above about 80%; inconclusive = between about 30% and that limit; also: 0% is about no effect
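Fluo-8 calcium influx in TRPV1-expressing cells, kinetic read (ex 480/em 520 nm). Compound added and read 3 min for agonist activity, followed by capsaicin at EC20 final and 2 min further read for enhancement.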
ClpP mod: qHTS Assay for Activators of ClpP. ATP-dependent Clp protease proteolytic subunit (Bacillus subtilis (strain 168)), P80244. purified B. subtilis ClpP, FRET peptide cleavage, 20 min. Potency, µM (doses to about 57.5 µM), without a hit: top-dose activity change, negative = active. hit rate 1.9% among 340,000; active = well fitted falling curve with a large enough effect; inconclusive = small, poorly fitted or top-dose-only effect; inactive = no such curve, though single readings can be large or run the other way; also: potency is read from the fitted curve at half-maximal effect; the source files actives as falling curves though it sought activators and does not explain the sign; nearly all actives have a fitted effect of over 65% in size
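Buffer: 100 mM Tris/HCl pH8, 100 mM KCl, 0.05% low protease BSA, 2.5% glycerol, 0.01% Tween-20. ClpP 10 microg/mL final; 20 min RT; delta FRET normalized to ADEP and DMSO controls.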
KCNH2 3.1 block: qHTS for Inhibitors of KCHN2 3.1: Mutant qHTS; hit rate 0.95% among 340,000; U2OS KCNH2 3.1, thallium flux FluxOr; stronger effect = lower value; activity change, % (tested at about 1.8 µM); AID 720553, 2013; Potassium voltage-gated channel subfamily H member 2, brain isoform KCNH2 3.1 (human);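 active = maximum activity change below -70%; inconclusive = maximum activity change from -70% to -50%; inactive = maximum activity change above -50%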;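 also: thallium influx rate constant from kinetic fluorescence after stimulation buffer; % is scaled to controls: 0 for no effect and ±100 for the full control effect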
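Kinetic fluorescence (2 min after stimulation buffer) measures Tl+ influx through KCNH2 3.1 expressed by viral transduction in U2OS cells; the rate constant is normalized against DMSO controls serving as positive and negative references.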
Active calls of the source: *; i = inactive; u = inconclusive; x = no result given; ! = a repeat was not active.

SMILES | hERG WT inh | TRPV1 PAM | p53 reactivator | TRPV1 ag | ClpP mod | KCNH2 3.1 block
CCN(C(=O)COc1ccc(C)nc1[N+](=O)[O-])C1CCS(=O)(=O)C1 (stereo not drawn) | -5.0 | 4.8 | 8.4% | 0.0 | 10µM* | 1.9
CCN(CC)C(=O)c1sc(N)c(C#N)c1C | -12.0 | 6.2 | -1.1% | 2.7 | 1.1% | -0.9
COC(=O)[C@]12CCCCC=C1N(Cc1ccc(Cl)cc1Cl)C(=O)[C@H](CC(=O)NCCC(C)C)C2 | x | x | x | x | 1.7% | x
CCN(CC(=O)Nc1c(F)cccc1F)C(=O)c1ccc(C(=O)c2ccccc2)cc1 | 0.3 | -2.3 | 3.9% | 3.1 | -4.3% | 6.6
CN(C)S(=O)(=O)c1ccc2c(c1)N(CC(=O)NCc1cccc(Br)c1)C(=O)CS2 | x | x | x | x | 1.0% | x
CCOC(=O)c1cc(NC(=O)c2ccc(Cl)cc2)c(=O)n2c1oc1ccccc12 | x | x | x | x | -3.3% | x
C=CCc1cc(C)ccc1OCC(O)CN1CCN(c2ccccc2)CC1 (stereo not drawn) | 31.7 | -0.6 | 6.6% | 2.2 | -0.3% | -20.8
CCN(CC)CCn1c(=S)[nH]c2cc3c(cc2c1=O)OCO3 | 3.6 | -2.9 | -4.0% | 4.8 | -4.9% | 4.7
O=C(OCc1ccccc1)N1CCN(C(c2ccnc3ccccc23)c2nnnn2-c2ccc3c(c2)OCCO3)CC1 (stereo not drawn) | x | x | x | x | -3.1% | x
COc1ccc(-c2nnn3c2nc(NCCc2ccc(OC)c(OC)c2)c2ccccc23)cc1 | x | x | x | x | 0.8% | x
COc1ccc(NC(=O)CSc2nnc(N)s2)cc1 | -0.6 | 4.5 | u | -0.5 | -1.2% | 6.7
Cc1ccc(C(=O)Nc2c(C)nc3ccccn3c2=O)cc1 | x | x | x | x | -7.2% | x
Cc1ccc2nc(-c3ccncc3)cc(-c3ccccc3)c2c1 | 4.0 | 8.9 | -7.5% | 17.2 | u | -0.3
CCOc1cc(C)ccc1OCc1nnc(SCC(=O)c2cccc([N+](=O)[O-])c2)n1C | 28.8 | -2.8 | -0.2% | 2.1 | 0.7% | -9.3
CCOc1ccc(CC(=O)Nc2cccc(-c3nc4cccnc4s3)c2C)cc1 | x | x | x | x | 0.0% | x
COc1ccc2[nH]cc(CCNC(=O)c3cnn(-c4ccc(C)cc4)c3C3CCN(C(=O)OC(C)(C)C)CC3)c2c1 | x | x | x | x | -1.6% | x
COC(=O)CC(=O)CSc1nc2cc(C(=O)NC(C)C)ccc2c(=O)n1CCc1ccccc1 | x | x | x | x | -2.9% | x
CN1C(=O)C2(c3ccccc31)N(c1cccc(C(F)(F)F)c1)C(=O)CS2(=O)=O (stereo not drawn) | x | x | x | x | -3.3% | x
O=C(CSc1nc(-c2ccccc2)[nH]c1-c1ccccc1)Nc1ccc2c(c1)OCO2 | x | x | x | x | -13.7% | x
Cc1c(OC(C)C(=O)NCc2ccncc2)ccc2c3c(c(=O)oc12)CCCC3 (stereo not drawn) | -9.9 | -24.4 | -2.7% | u | 3.4% | -77.8*
C=CCOC(=O)Nc1c(C(=O)OC)[nH]c2ccccc12 | -8.0 | -9.9 | 5.8% | 18.7 | -7.4% | -8.0
CC(C)CN1CCC(=O)N([C@H](COc2ccccc2)c2ccccc2)CC1 | -42.8 | -13.1 | 9.9% | u | 0.7% | -99.6*
CCS(=O)(=O)Nc1ccc(-c2cc(-c3ccccc3)c3cc(C)ccc3n2)cc1 | 0.2 | 24.3 | -12.5% | -3.5 | 17.8µM* | -3.2
CC1(C)Cc2nc3oc4c(N(CCO)Cc5ccccc5)ncnc4c3cc2CO1 | 0.0 | 23.9 | -14.1% | 3.3 | 14.1µM* | -7.2
CCOC(=O)c1sc2nc(N3CCCC3)c3c(c2c1N)CC(C)(C)OC3 | -1.5 | x | -6.2% | x | 31.6µM* | -15.7
SMILES | hERG WT inh | TRPV1 PAM | p53 reactivator | TRPV1 ag | ClpP mod | KCNH2 3.1 block
CN1CC=C2C(C#N)=C(N)C(C#N)(C#N)C(CCc3ccccc3)C2C1 (stereo not drawn) | 1.3 | 6.9 | -5.0% | -2.0 | 28.2µM* | 4.5
C=CCn1c(SCC#N)nc2cc(Cl)ccc2c1=O | x | x | x | x | -0.2% | x
CCCCN(CCCC)S(=O)(=O)c1ccc2oc(C(=O)NCc3ccccc3)c(C)c2c1 | x | x | x | x | -1.2% | x
Cc1cnc2c3c(cc(Cl)c2c1)-c1ccccc1S(=O)(=O)N3 | x | -6.4 | x | 22.0 | x | x
Cc1cc(C)c2c(CN3CCN(C/C=C/c4ccccc4)CC3)cc(=O)oc2c1 | -100.7* | 7.0 | 3.0% | -5.4 | -3.9% | -86.8*
CCOC(=O)CCNCc1ccc(F)cc1 | 7.4 | -4.4 | 0.1% | -0.1 | 17.8µM* | 5.1
CCc1ccc(CN2CCCC(CNS(=O)(=O)c3ccc(OC)cc3)C2)cc1 (stereo not drawn) | -26.5 | 14.2 | -3.7% | 5.3 | x | -70.6*
CCn1c(CSc2nccn2C)nc2cc(C(=O)O)ccc21 | -5.2 | 0.2 | -8.6% | 0.7 | -28.6% | 2.8
Cc1ccc2c(=O)cc(C(=O)Nc3sc4c(c3C(=O)NCC3CCCO3)CCC4)oc2c1 (stereo not drawn) | x | x | x | x | -0.4% | x
Oc1ccc(-c2nc3cnccn3c2Nc2ccc3c(c2)OCCO3)cc1 | -26.2 | x | -1.7% | x | -3.3% | -21.3
CC(C)NC(=O)N(C)C[C@H]1Oc2cc(C#Cc3ccc(F)cc3)ccc2S(=O)(=O)N([C@H](C)CO)C[C@H]1C | -17.5 | x | x | x | -9.4% | -3.4
COc1ccccc1Cc1c(C(C)(C)C)nc2c3ccccc3ccn12 | x | x | x | x | -17.1% | x
CC(NC(=O)c1ccc(Cl)s1)C1CCCO1 (stereo not drawn) | -8.0 | -10.8 | -5.1% | 3.7 | -8.7% | 9.9
CCc1ccc(S(=O)(=O)c2nnn3c2nc(NCc2cccs2)c2sccc23)cc1 | x | x | x | x | 28.2µM* | x
O=C(Nc1ccccc1NC(=O)c1ccccc1F)c1ccccc1F | -89.2* | -32.6 | x | -2.0 | x | 14.4
Cc1cc(C)c2nc(C)cc(Nc3cccc(C(=O)O)c3)c2c1 | x | x | x | x | -2.6% | x
O=C(C[n+]1cccc(Br)c1)c1ccc(F)cc1 | x | x | x | x | 0.2% | x
CCC(CO)Nc1ncnc2c1cnn2-c1ccc(C)cc1 (stereo not drawn) | x | x | x | x | 28.2µM* | x
O=C(CC1(O)C(=O)N(Cc2ccc3c(c2)OCO3)c2ccccc21)c1ccccc1 (stereo not drawn) | -4.7 | 18.0 | 2.5% | 0.8 | -0.8% | -0.2
N#Cc1c(N2CCN(C(=O)c3ccccc3Cl)CC2)nc(-c2ccccc2)c2c1CCCC2 | -283.3* | 8.7 | 11.4% | 4.9 | 4.9% | -27.4
O=C(NCc1ccccn1)c1nn(-c2ccccc2Cl)nc1CO | x | x | x | x | -0.8% | x
